A short description of assay [1]: Viability qHTS for spleen associated tyrosine kinase inhibitor (SYKi) naive MV4-11 cells (AID 1963823). Note: nearly all actives have a fitted effect of over 40% in size. Note: potency is the fitted concentration of half-maximal effect. In a few lines: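 In this viability screen, compounds acted on SYK inhibitor naive MV4-11 cells for three days (72 hr, 37 C). Remaining viable cells were measured by CellTiter-Glo luminescence following a 10 min room-temperature development.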
Assay [2] can be described thus: Viability qHTS for spleen associated tyrosine kinase inhibitor (SYKi) drug resistant MV4-11 cells (AID 1963824). Note: nearly all actives have a fitted effect of over 35% in size. Note: potency is the fitted concentration of half-maximal effect. In a few lines:
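SYK-inhibitor-resistant MV4-11 AML cells were seeded at 500 per well onto compound and cultured 72 hours (37 °C, 5% CO2). CellTiter-Glo was then added, and after 10 min at room temperature, luminescence gave viability.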
On the technique in general: In qHTS, concentration-response curves come from the screen itself.

The nature of assay [3]: Cellular viability qHTS for adrenocortical cancer (ACC) cell line NCI-H295R (AID 1963990). Note: nearly all actives have a fitted effect of over 60% in size. Note: potency is the fitted concentration of half-maximal effect. In outline: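 Luminescent ATP read-out (CellTiter-Glo, 20 min RT) after 48 h drug exposure of NCI-H295R cells; a titration up to 46 uM final. Data normalized to doxorubicin (100% inhibition) and DMSO (0%); 4-parameter fit gives IC50, max response.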
Assay [4] is described as follows: Quantitative highthroughput screen to assess conditional lethalithy of NOMO1 cells grown in Human Plasma-Like Medium with dialyzed fetal bovine serum (HPLM+ds) (AID 1963878).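 Note: 100% = DMSO wells and 0% = empty wells on each plate; nearly all actives have a fitted effect of over 35% in size.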 In outline: (§1)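 Each medium arm—HPLM with 10% dialyzed FBS, or RPMI1640 with 5 mM glucose and 10% untreated or dialyzed FBS—was screened against an 11-point, 3-fold compound titration for 48 h at 37 °C, with CellTiter-Glo luminescence as endpoint.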

Assay [5] is described as follows: Quantitative highthroughput screen to assess conditional lethalithy of P12 Ichikawa cells grown in Human Plasma-Like Medium with dialyzed fetal bovine serum (HPLM+ds) (AID 1963879). Note: series mostly up to about 46 µM; nearly all actives have a fitted effect of over 35% in size. The note with it: Potency: viability. In outline: as §1
The nature of assay [6]: Quantitative highthroughput screen to assess conditional lethalithy of P12 Ichikawa cells grown in RPMI1640 with dialyzed fetal bovine serum (RPMI+ds) (AID 1963880).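 Note: 100% = DMSO wells and 0% = empty wells on each plate; nearly all actives have a fitted effect of over 35% in size.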 The following applies: Potency: P12-Ichikawa viability. In outline: as §1
Assay [7] can be described thus: Quantitative highthroughput screen to assess conditional lethalithy of SEM cells grown in Human Plasma-Like Medium with dialyzed fetal bovine serum (HPLM+ds) (AID 1963882). In outline:
as §1

Assay [8] is described as follows: Quantitative highthroughput screen to assess conditional lethalithy of SEM cells grown in RPMI1640 with unreated serum (RPMI+s) (AID 1963883). In a few lines: as §1
Assay [9] can be described thus: Quantitative highthroughput screen to assess conditional lethalithy of SEM cells grown in RPMI1640 with dialyzed fetal bovine serum (RPMI+ds) (AID 1963884). In outline:
as §1

A short description of assay [10]: Cellular viability qHTS for adrenocortical cancer (ACC) cell line SW-13 (AID 1963989).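 For activity (max response): cells grown in serum-free medium with ITS supplement; % is set by controls: 0 for no effect and ±100 for the full control effect.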 Note: nearly all actives have a fitted effect of over 65% in size. Note: potency is the fitted concentration of half-maximal effect. The note with it: SW-13 ACC cells viability, CellTiter-Glo, 48 h; activity (max response): stronger effect = lower value. In a few lines: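 SW-13 cells in ITS-supplemented serum-free DMEM were plated overnight, then exposed for 48 h at 37C to compound titrations (up to 46 uM final). Viability was read by CellTiter-Glo luminescence; four-parameter logistic fits gave IC50 and efficacy.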

Assay [11] is described as follows: Quantitative highthroughput screen to assess conditional lethalithy of NOMO1 cells grown in RPMI1640 with untreated serum (RPMI+s) (AID 1963876).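 For Viability: 100% = DMSO wells and 0% = empty wells without cells.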 Note: nearly all actives have a fitted effect of over 35% in size. Note: potency is the fitted concentration of half-maximal effect. In outline:
as §1

Assay [12] can be described thus: Quantitative highthroughput screen to assess conditional lethalithy of P12 Ichikawa cells grown in RPMI1640 with untreated serum (RPMI+s) (AID 1963881). The note with it: Potency: viability. In a few lines: as §1

Consider 23 compounds from PubChem BioAssay (NCATS).

Each structure is given as a SMILES string. Values joined by “and” are separate entries in the source; they are usually repeats but may differ in a detail not shown here. Equal values may be shown once. Records with an inconclusive call do not appear. Unmarked numbers belong to inactive results. Active and inactive are the calls of the source. Calls come from the whole dose curve; as a rule, active = well fitted curve in the direction sought with a large enough effect; inconclusive = small, poorly fitted or top-dose-only effect, or another doubt; inactive = no such curve, though single readings can be large; an effect the other way counts as inactive or inconclusive.

In the case of `C/C1=C/C[C@@H](/C(C)=C/c2csc(C)n2)OC(=O)C[C@H](O)C(C)(C)C(=O)[C@H](C)[C@@H](O)[C@@H](C)CCC1`, the Potency in [1] was 0.0332 µM (active); in assay [2], 33.2 nM (active); in assay [3], 22.4 nM (active).
Regarding `CNCC(O)c1ccc(O)cc1` (stereo not given), the Potency result in [1], in assay [4], in [5], in [6], in [7] and in assay [8] was “inactive” throughout. Further, the Potency entry in assay [9] and in assay [3] was “inactive” each time. In assay [10], the activity (max response) is -3.15% and -7.74%.
For the compound `C[C@@H]1O[C@@H](O[C@@H]2C=C3CC[C@@H]4[C@H](CC[C@]5(C)[C@@H](c6ccc(=O)oc6)CC[C@]45O)[C@@]3(C)CC2)[C@H](O)[C@H](O)[C@H]1O`, the Potency is 0.006 µM (active) in [1]; 7.5 nM (active) in assay [2]; 11.2 nM (active) and 7.3 nM (active) in assay [3].
Regarding `CO[C@]12CC[C@@]3(C[C@@H]1[C@](C)(O)C(C)(C)C)[C@@H]1Cc4ccc(O)c5c4[C@@]3(CCN1CC1CC1)[C@H]2O5`, the Potency in [1] is 21.5 µM (active); in assay [10], 6.31 µM (active); in assay [3] it was 3980 nM (active).
For `Clc1ccc(CCC(Cn2ccnc2)Sc2c(Cl)cccc2Cl)cc1` (stereo not given), the Potency in assay [1] was 18.6 µM (active); in [2] it was 11.9 µM (active) and 18.6 µM (active); in assay [3] it was 20.6 µM (active) and 35.5 µM (active).
On to `O=c1[nH]c2cc(Cl)ccc2n1C1CCNCC1`, for which the Potency entry in assay [1] and in [3] was “inactive” in each case. For the same compound, the activity (max response) in assay [10] was 8.8%.
As to `C[N+]1(CCC(C(N)=O)(c2ccccc2)c2ccccc2)CCCCC1`, the Potency entry in assay [1] and in assay [3] was “inactive” each time. The activity (max response) in assay [10] was 8.34%.
As to `Cc1cccc(C)c1NC(=O)CN1CCCC1=O`, the Potency entry in assay [1], in assay [11], in assay [4], in assay [7] and in assay [3] was “inactive” each time. The activity (max response) in [10] is -5.06% and 4.95%.
Take `OCCCBr`: the Potency result in assay [1] and in assay [3] was “inactive” each time. Besides, in assay [10], the activity (max response) is 0.205%.
For `CCCC[N+]1(C)[C@H]2CC(OC(=O)[C@H](CO)c3ccccc3)C[C@H]1[C@H]1O[C@H]12` (stereo not given in full), the Potency entry in assay [1], in assay [6], in assay [12], in assay [7] and in [3] was “inactive” throughout. Moreover, in assay [11], the Potency was 18.7 µM (active). Further, the activity (max response) in assay [10] was -1.99%.
As to `CN1C2CCC(C)(C)C1CC(OC(=O)C(O)(c1cccs1)c1cccs1)C2` (stereo not given), in assay [1], the Potency entry was “inactive”. For the same compound, in assay [10], the activity (max response) is -3.56%.
For the compound `CCN(CC)C(=O)N[C@@H]1C=C2c3cccc4[nH]cc(c34)C[C@@H]2N(C)C1`, the Potency entry in assay [1] and in assay [3] was “inactive” each time.
Consider `CC(C)(N)Cc1ccccc1Cl`, for which the Potency result in [1] and in assay [3] was “inactive” each time. Moreover, the activity (max response) in assay [10] was 5.36%.
In the case of `C/C(=C\c1csc(C)n1)[C@@H]1C[C@@H]2O[C@@H]2CCC[C@H](C)[C@H](O)[C@@H](C)C(=O)C(C)(C)[C@@H](O)CC(=O)O1`, the Potency in assay [1] is 0.0052 µM (active); in [3], 22.4 nM (active).
In the case of `ClC1=C(Cl)[C@]2(Cl)[C@@H]3[C@@H]4C[C@@H]([C@H]5O[C@@H]45)[C@@H]3[C@@]1(Cl)C2(Cl)Cl`, in assay [2], the Potency is 30600 nM (active).
For the compound `O=C(O)c1cc(Oc2ccc(C(F)(F)F)cc2Cl)ccc1[N+](=O)[O-]`, the Potency entry in [1] and in assay [3] was “inactive” in each case.
Regarding `COc1ccc(CN2CCNCC2)c(OC)c1OC`, the Potency entry in assay [1] and in assay [3] was “inactive” throughout. The activity (max response) in assay [10] is 10.4%.
For the compound `COc1nn(CSP(=S)(OC)OC)c(=O)s1`, the Potency in [1] was 38.6 µM (active); in [10] it was 31.6 µM (active); in assay [3], 25100 nM (active).
For `COC1=CC(=O)O[C@@H](/C=C/c2ccccc2)C1`, the Potency result in [2] was “inactive”.
For `CCOP(=S)(OCC)O/N=C(\C#N)c1ccccc1`, the Potency result in assay [1] and in assay [3] was “inactive” in each case.
Turning to `C#CC(O)(C=CCl)CC` (stereo not given), the Potency entry in [1] and in assay [3] was “inactive” throughout. Further, the activity (max response) in assay [10] is 7.7%.
Consider `CCOC(=O)C1(CCc2ccccc2)CCN(Cc2ccc(NC(C)=O)cc2)CC1`, for which, in assay [2], the Potency is 23100 nM (active).
Regarding `COc1cccc2c1C(=O)c1c(O)c3c(c(O)c1C2=O)C[C@@](O)(C(=O)CO)CC3OC1CC(N2CCOC(OC)C2)C(O)C(C)O1` (stereo not given in full), the Potency was 0.0027 µM (active) in assay [1] and 50.1 nM (active) in [3].
